# T cruzi growth-1 – T. cruzi proliferation inhibition. T. cruzi beta-gal in NIH3T3, GalScreen luminescence, 90 h. inhibition, % at 8.34 µM. 77,000 tested, 5.9% active. AID 624255;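 active means mean inhibition above about 93%, with at least 55% of replicates each passing it, limit read from the data, passing the limit was not always enough; inconclusive means only one of those two conditions holds; inactive means neither condition holds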
# Pf Dd2 inh – blocks growth of Plasmodium falciparum Dd2 parasites; activity change, % at 10 µM; P. falciparum Dd2 growth, SYBR Green, 72 h; stronger effect = lower value; 94,000 tested, 2.3% active; in the data active means activity change below about -80%; inconclusive means no clear call, values can overlap the other calls
# C diff HTS – blocks growth of Clostridium difficile; Clostridium difficile clinical isolate growth, OD600, 24 h; stronger effect = lower value; growth activity, negative = inhibition, % at 16 µg/mL (by protocol); 86,000 tested, 0.25% active;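 active means mean growth activity at or below -80% and every replicate also at or below -80%; inconclusive means mean at or below -80% but some replicate above -80%; inactive means mean growth activity above -80%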;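 further: 0% = DMSO wells and -100% = levofloxacin 16 µg/mL wells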
# T cruzi growth-2 – blocks T. cruzi growth in NIH3T3 host cells; shares compounds with T cruzi growth-1; T. cruzi beta-gal in NIH3T3, GalScreen luminescence, 90 h; inhibition, % at 8.35 µM; 5,600 tested, 72% active; AID 651739;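 active means mean replicate inhibition above about 95% and at least 55% of replicates individually reaching it, limit read from the data; inconclusive means only one of the two criteria is met; inactive means neither criterion is met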
# T cruzi growth-3 – blocks T. cruzi growth in NIH3T3 host cells | shares compounds with T cruzi growth-1 | T. cruzi beta-gal in NIH3T3, GalScreen luminescence, 90 h | inhibition, % at 2.09 µM | 5,600 tested, 21% active | AID 651740;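 active means mean inhibition above about 95%, with at least 55% of replicates also reaching it, limit read from the data; inconclusive means meets just one of the two conditions; inactive means meets neither condition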;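 further: plate controls were neutral control median for no effect and positive control median for full effect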
# NIH3T3 tox – cytotoxicity in mouse NIH/3T3 fibroblasts | shares compounds with T cruzi growth-1 | NIH/3T3 viability, CellTiter-Glo ATP luminescence, 90 h | cytotoxicity (signal decrease), % at 8.35 µM | 5,600 tested, 14% active | AID 651742;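 active means mean signal decrease across replicates above about 35% based on untreated-well scatter, with enough replicates individually passing, limit read from the data; inconclusive means no rule stated though some were filed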;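 further: 0% = median of neutral control wells and 100% = median of positive control wells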
# NIH3T3 tox 2 – cytotoxicity in mouse NIH/3T3 fibroblasts | inhibition, % at 24.9 µM | 5,600 tested, 56% active | NIH/3T3 viability, CellTiter-Glo ATP luminescence, 90 h | shares compounds with T cruzi growth-1;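 active means mean loss of cell viability signal at or above a set limit, and enough replicates individually reaching it; inconclusive means meets only the mean limit or only the replicate share; inactive means meets neither condition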;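 further: 0% = median of neutral control wells and 100% = median of positive control wells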
# * hit, by the source's call; ? = inconclusive; / = not tested or not shown. Rows were chosen to be rich in hits. Some 6.8% of all compounds tested hit in one or more screens of this group.
SMILES,T cruzi growth-1,Pf Dd2 inh,C diff HTS,T cruzi growth-2,T cruzi growth-3,NIH3T3 tox,NIH3T3 tox 2
O=C(C[C@@H]1C[C@@H]2c3cc(NC(=O)C4CCC4)ccc3O[C@@H]2[C@H](CO)O1)NCc1ccccc1,15,6,/,/,/,/,/
COc1ccc(C#Cc2ccc([C@@H]3[C@H](CO)N4C(=O)CN(C(=O)c5ccc(F)cc5)C[C@@H]34)cc2)cc1,/,-31,-5,/,/,/,/
CO[C@@H]1CN(C)C(=O)c2ccc(NC(=O)C3CC3)cc2OC[C@H](C)N(Cc2nccs2)C[C@@H]1C,55,/,/,/,/,/,/
Cc1cccc(S(=O)(=O)N2CC[C@@H]3[C@H](CO)N(C)c4ccc(-c5cccc(C#N)c5)cc4[C@@H]32)c1,77,3,8,/,/,/,/
Cc1ccccc1S(=O)(=O)N(C)C[C@@H]1OCc2ccccc2-c2ccccc2C(=O)N([C@H](C)CO)C[C@@H]1C,?,-39,6,83,16,-9,16
COc1cccc(NC(=O)N(C)C[C@H]2Oc3cc(-c4ccccc4OC)ccc3S(=O)(=O)N([C@@H](C)CO)C[C@H]2C)c1,/,-5,-4,/,/,/,/
C[C@@H]1CN([C@H](C)CO)C(=O)c2cccc(NC(=O)CCCCCC(=O)Nc3ccccc3N)c2O[C@H]1CN(C)Cc1ccc(-c2ccccc2)cc1,?,-92*,-2,84,-14,-3,-7
COc1ccccc1-c1ccc2c(c1)O[C@H](CN(C)S(=O)(=O)c1ccc(C)cc1)[C@H](C)CN([C@@H](C)CO)S2(=O)=O,128*,-47,21,104*,?,?,58*
Cc1ccc(S(=O)(=O)N(C)C[C@@H]2Oc3cc(C#Cc4ccccc4)ccc3S(=O)(=O)N([C@@H](C)CO)C[C@@H]2C)cc1,/,-39,4,/,/,/,/
C[C@@H]1CCCCO[C@@H](CN(C)Cc2ccc(C(F)(F)F)cc2)[C@H](C)CN([C@H](C)CO)C(=O)c2cc(N(C)C)ccc2O1,?,-8,13,105*,91,4,59*
COc1ccc2c3c([nH]c2c1)[C@H](CO)N(Cc1ccccc1OC)CC31CN(S(=O)(=O)c2ccccc2)C1,/,-63,-3,/,/,/,/
C[C@H]1CN([C@@H](C)CO)C(=O)c2cc(Br)cnc2O[C@@H]1CN(C)C(=O)Nc1ccc(C(F)(F)F)cc1,102*,-9,0,108*,59,-10,54*
COc1ccc(CN(C)C[C@@H]2Oc3ccc(NC(=O)Nc4c(C)noc4C)cc3C(=O)N([C@H](C)CO)C[C@H]2C)cc1,0,8,0,/,/,/,/
C[C@@H]1CCCCO[C@@H](CN(C)Cc2ccncc2)[C@H](C)CN([C@@H](C)CO)C(=O)c2cc(NC(=O)Nc3ccc(C(F)(F)F)cc3)ccc2O1,86,-15,3,/,/,/,/
O=C(C[C@@H]1CC[C@H]2[C@@H](COC[C@@H](O)CN2Cc2ccc(Oc3ccccc3)cc2)O1)Nc1nccs1,117*,-58,41,101*,55,24,97*
CCCC#Cc1cnc2c(c1)C(=O)N([C@@H](C)CO)C[C@@H](C)[C@H](CN(C)C(=O)C1CCC1)O2,22,-33,0,/,/,/,/
COc1ccccc1C#Cc1ccc2c(c1)[C@@H]1[C@@H](CCN1C(=O)c1cccc(F)c1)[C@H](CO)N2,/,-61,40,/,/,/,/
Cc1noc(C)c1S(=O)(=O)Nc1ccc2c(c1)C(=O)N([C@@H](C)CO)C[C@@H](C)[C@H](CN(C)Cc1ccc(C(=O)O)cc1)OCCCC[C@@H](C)O2,20,-4,4,/,/,/,/
C[C@H](CO)N1C[C@H](C)[C@H](CN(C)C)Oc2c(NC(=O)c3ccncc3)cccc2C1=O,8,7,-1,/,/,/,/
O=C(C1CCC1)N1CCCCN2[C@@H](CO)[C@@H](c3ccc(-c4ccncc4)cc3)[C@@H]2C1,109*,7,-6,105*,86,20,51*
COc1ccccc1-c1ccc2c(c1)O[C@@H](CN(C)C(=O)c1ccncc1)[C@@H](C)CN([C@H](C)CO)S2(=O)=O,105*,-1,2,94,76,4,?
C[C@@H]1CCCCO[C@H](CN(C)C(=O)Nc2ccc(C(F)(F)F)cc2)[C@H](C)CN([C@@H](C)CO)C(=O)c2cc(NS(=O)(=O)c3ccc(Cl)cc3)ccc2O1,94,-50,8,/,/,/,/
OC[C@H]1CC[C@@H]2O[C@H](CCc3ccc(C#CCc4ccccc4)cc3)[C@@H](n3cc(-c4ccccc4)nn3)C[C@@H]2O1,/,?,59,/,/,/,/

# Compound activity deposited in PubChem by Broad Institute.
